The whole screen tested about 410,000 compounds, of which about 18,000 (4.4%) were called active. About 7% were inconclusive and are not listed. What follows is part of a selection rich in actives, with near analogues and random picks from the rest. A number with no mark means an inactive call. Cut-off read from the data, not from the text of the source: active = activity change below about -60%; inconclusive = no clear call, values can overlap the other calls; inactive = above about -39%.
% is set by controls: 0 for no effect and ±100 for the full control effect.

The nature of this assay: qHTS Assay for inhibitors of the human cytomegalovirus (HCMV). Particulars: HFF cells, HCMV-luciferase reporter, 72 h; at 57.5 µM; stronger effect = lower value. The method, boiled down:
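Compounds were evaluated in HFFs infected with an HCMV luciferase reporter virus (MOI 1 PFU/cell). Luciferase in lysates collected 72 h post infection served as the replication measure.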
As for `COc1ccccc1C1CCN(C(=S)Nc2ccc(Br)cc2)CC1`, the activity change, negative = inhibition is 2.47%.
In the case of `COc1ccc(/C=N/n2c(C)cc(C)cc2=O)cc1` it was -24.9%; in that of `COc1cc(NC(=O)c2noc3c2CSc2ccccc2-3)cc(OC)c1OC`, 40.1%.
In the case of `COc1ccc(NC(=O)CSc2nccn2Cc2ccc3c(c2)OCO3)cc1` it was 2.57%.
As for `CCCCCCc1cc2cc(-c3nnc(-c4ccccc4)o3)c(=O)oc2cc1O`, the figure is -100% (active).
Regarding `Cc1ccc(N2C(=O)C3C4C=CC(CC4)C3C2=O)cc1Cl` (centres undefined), the activity change, negative = inhibition is 2.41%.
Consider `Cc1ccccc1-c1csc(C(O)c2cccc(Cl)c2)n1` (centres undefined), for which the activity change, negative = inhibition is -10.3%.
Take `COc1ccc(Cl)cc1NC(=O)CSc1nc2ccccc2c2nc(-c3ccccc3)nn12`: the activity change, negative = inhibition is 11.6%.
In the case of `O=C(CCOc1ccccc1)N(Cc1cccnc1)c1nc2ccc(Cl)cc2s1` it was -5.41%; in that of `COc1ccc(CCNC(=O)Cn2c(=O)n(-c3ccccc3)c(=O)c3c(C)c(C)sc32)cc1OC`, -11.6%.
As to `CCOc1ccc(NC(=O)c2cn(C3CCCCC3)c(=O)c3c2c2ccccc2n3C)cc1`, the activity change, negative = inhibition is -4.97%.
For the molecule `COc1ccc(-c2nc(SCC(=O)N3CCCCC3C)n[nH]2)cc1` (centres undefined), the activity change, negative = inhibition was 1.78%.
In the case of `CC[n+]1c(C)n(-c2ccccc2)c2ccc(NC(C)=O)cc21` it was -79.8% (active).
As for `CCCN(C(=O)Cn1cc(S(=O)(=O)N2CCN(c3ccccc3F)CC2)c2ccccc2c1=O)c1cccc(C)c1`, the figure is -13.9%; as for `Nc1ncnc2c1ncn2C1OC(CO)CC1O` (centres undefined), 8.48%; as for `Cc1cccc(N2CCN(c3c(CN4CCCC4)c(=O)oc4ccccc34)CC2)c1C`, 21.8%.
As for `Cc1cccc(CS(=O)(=O)c2ncc(Cl)c(C(=O)Nc3ccc(F)cc3)n2)c1`, the figure is -110% (active); as for `CC(C)(C)C1CCc2c(sc(NC(=O)c3ccccc3F)c2C(=O)N2CCCCC2)C1` (centres undefined), -1.57%; as for `CCOc1cc2[nH]c(=O)n(Cc3ccc(C(=O)NCCN(CC)CC)cc3)c(=O)c2cc1OCC`, -5.64%.
For the molecule `Cc1ccccc1CN1CCC(CNC(=O)c2c(C)oc3ncnc(N4CCCCC4)c23)CC1`, the activity change, negative = inhibition is -4.04%.
In the case of `CCc1c(C)nc2ncnn2c1N1CCC(C(=O)NCc2ccc3c(c2)OCO3)CC1` it was -29.2%.
In the case of `CC(=O)NN1C(=O)c2ccccc2NC1c1ccccc1` (centres undefined) it was 44.7%.
As to `Cc1cccc(CSc2nc3ccncc3n2Cc2ccc(C(=O)O)cc2)c1`, the activity change, negative = inhibition is 9.17%.
Regarding `Fc1ccc(-c2nn(-c3ccccc3Cl)c3c2cnc2ccccc23)cc1`, the activity change, negative = inhibition is -6.36%.
Take `CCOC(=O)C1SC2(C(F)(F)C(F)F)CC1(O)c1c(c(OC)c3occc3c1OC)O2` (centres undefined): the activity change, negative = inhibition is -23.2%.
In the case of `Cc1cn(C)c(CC(=O)NCc2ccc(Cl)cc2)c1C(=O)O` it was -3.74%; in that of `CCc1ccc(-c2nc(SCC(=O)NC3CCCC3)n[nH]2)cc1`, -90.7% (active).
In the case of `COc1cccc(NC(=O)N2CCCC2C(=O)NC2CCCCC2)c1` (centres undefined) it was -32.8%.
Regarding `CCc1n[nH]c(=S)n1/N=C/c1c[nH]c2ccc(Br)cc12`, the activity change, negative = inhibition was -6.5%.
In the case of `Cc1ccc(SCC(=O)Nc2ccc3oc(-c4ccccc4C)nc3c2)cc1` it was 73.5%.
`COC(=O)C1=C(c2ccccc2)c2ccccc2S(=O)(=O)N1CC(=O)Nc1ccccc1C(F)(F)F`: the activity change, negative = inhibition was -5.56%.
Turning to `CC1CCN(Cc2nc3c(c(=O)n(C)c(=O)n3C)n2CCc2ccccc2)CC1`, the activity change, negative = inhibition was -62.3% (active).
In the case of `Cc1ccc(C2CC2C(=O)NN)cc1` (centres undefined) it was 7.91%.
Consider `COC(=O)c1ccccc1NS(=O)(=O)c1ccc2c(c1)CCCN2C(C)=O`, for which the activity change, negative = inhibition is -2.94%.
In the case of `CCOc1ccc2nc(N3CCCC(C(=O)Nc4cc(C)ccc4C)C3)sc2c1` (centres undefined) it was 69.3%.
In the case of `O=C(CCl)Nc1cccc(CP(=O)(c2ccccc2)c2ccccc2)c1` it was -108% (active); in that of `CC1CC(C)CN(C(=O)CSc2nnc(CSc3ncccn3)n2C)C1` (centres undefined), -15.8%; in that of `O=C(CSc1ccc(-c2ccco2)nn1)NCc1ccc2c(c1)OCO2`, -3.61%.
In the case of `Cc1ccc(-n2c(SCC(=O)NCCC3=CCCCC3)nc3n[nH]c(C)c3c2=N)cc1Cl`, the activity change, negative = inhibition was -93.6% (active).
Take `COC(=O)c1ccccc1NC(=O)c1cncc(Br)c1`: the activity change, negative = inhibition was -30.4%.
In the case of `Cc1scc(C(=O)NNC(=S)NCc2ccccc2)c1C`, the activity change, negative = inhibition was -63.5% (active).
In the case of `O=C(NC1CCCCCC1)C1CCN(C(=O)c2ccc(Cl)cc2)CC1`, the activity change, negative = inhibition was -37.2%.
For the molecule `O=Cc1c(N2CCN(c3cccc(Cl)c3)CC2)nc2ccccn2c1=O`, the activity change, negative = inhibition is -31.6%.
For `CC(C)c1ccc(NC(=O)Cn2c3ncccc3c(=O)n2-c2ccccc2)cc1`, the activity change, negative = inhibition was 8.47%.
In the case of `CC(=NNC(=S)N1CCCCCC1)c1ccccn1`, the activity change, negative = inhibition is -98.7% (active).
Regarding `COc1ccc(NS(=O)(=O)c2ccc(NC(=O)c3ccc(N(C)S(C)(=O)=O)cc3)cc2)cc1`, the activity change, negative = inhibition was -94.5% (active).
As for `CCOc1ccc(S(=O)(=O)NCCC(=O)N2CCCCCCC2)cc1`, the figure is -33.2%; as for `CCOC(=O)c1c(C)[nH]c(C)c1C(=O)COC(=O)/C=C/c1cccc([N+](=O)[O-])c1`, -7.36%; as for `Cc1ccc(OCCOCCOc2ccc(Br)cc2/C=N\NC(=O)c2ccncc2)cc1`, -1.54%.
In the case of `Cc1cccn2c(=O)c3cc(C(=O)NC(C)c4ccccc4)c(=N)n(CCCO)c3nc12` (centres undefined) it was -15.1%; in that of `CCN(CC)C(=O)CSc1nnc(C2CCCCC2)o1`, 18.8%; in that of `Cc1ccc(NC(=S)N(CCCN2CCCC2)Cc2cccn2Cc2ccc(Cl)cc2)cc1`, -72% (active).
With `COc1ccccc1C(=O)Oc1ccc(N2C(=O)CCC2=O)cc1`, the activity change, negative = inhibition was -9.72%.
As for `O=C(Nc1ccc(S(=O)(=O)N2CCC(c3nc4ccccc4s3)CC2)cc1)c1ccccc1F`, the figure is -12.7%; as for `COc1ccccc1N(C)S(=O)(=O)c1ccc(Cl)c(C(=O)Nc2ccncc2)c1`, -67.6% (active).
In the case of `COC(=O)c1ccc(C2C(C(=O)Nc3ccccc3)=C(C)Nc3nc4ccccc4n32)cc1` (centres undefined) it was 1.76%; in that of `CC(C)Cn1c(-c2ccc(S(=O)(=O)N3CCOCC3)cc2)csc1=Nc1cc(Cl)ccc1Cl`, 0.205%; in that of `Cc1c(C(=O)Nc2cccc(Cl)c2)oc2ccc(S(=O)(=O)N3CCOCC3)cc12`, 4.49%.
As to `Cc1nn(-c2ccc(N3CCCCC3)nn2)c(C)c1CCC(=O)NCc1ccc(F)cc1`, the activity change, negative = inhibition is -11.9%.
In the case of `COc1ccc(N2C(=O)CS(=O)(=O)C23C(=O)N(Cc2ccc(C)cc2)c2ccccc23)cc1Cl` (centres undefined) it was -12.4%; in that of `CC(C)c1ccc(NC(=O)Cn2nnc(C(=O)NCCc3ccccc3)c2N)cc1`, 7.46%; in that of `COc1ccccc1NC(=O)Cn1cnc2ccc(S(=O)(=O)N3CCC(C)CC3)cc2c1=O`, -5.25%.
As for `CCCc1cc(=O)n2[nH]c(C)c(-c3ccc(Cl)cc3)c2n1`, the figure is 4.01%; as for `Cc1ccc(C(=O)Nc2ccc(OCc3cc(=O)n4c(C)csc4n3)cc2)cc1`, 13.5%.
For `Cn1c(=O)[nH]c(=O)c2c1nc(NCCc1ccccc1)n2Cc1ccc(F)cc1`, the activity change, negative = inhibition is 26.5%.
`Cc1cc(C)cc(NC(c2nnc(-c3cccc(F)c3)o2)c2ccc(F)cc2Cl)c1` (centres undefined): the activity change, negative = inhibition was -0.542%.
As for `O=C(NNC(=S)NC(=O)c1cn(-c2ccccc2)nc1-c1ccccc1)c1ccncc1`, the figure is 21.1%.
Take `Cc1ccc(NC(=O)c2ccc3[nH]c(C)cc(=O)c3c2)c(C)c1`: the activity change, negative = inhibition was -8.34%.
As to `Cc1nn(-c2ccc([N+](=O)[O-])cc2)c(N)c1-c1ccccc1`, the activity change, negative = inhibition was -65.4% (active).
As for `O=C(Cc1ccc(Cl)cc1)NCC(c1cccs1)S(=O)(=O)c1ccc(Cl)cc1` (centres undefined), the activity change, negative = inhibition was -8.05%.
As for `Cc1ccc(S(=O)(=O)N2CCC(C(=O)NCCC3=CCCCC3)CC2)cc1C`, the figure is -15.1%; as for `O=c1onc(-c2cccs2)n1Cc1ccccc1`, -71.3% (active).
With `CCCOc1ccc(Cc2c(O)nc(SC)[nH]c2=O)cc1C`, the activity change, negative = inhibition was 15.7%.
As for `OC[C@@H]1CN(C2CCCC2)C[C@H](n2cnc3c(NC4CCC4)ncnc32)O1`, the figure is -6.08%.
As for `C/C(=N\Nc1nc(N2CCOCC2)nc(N2CCOCC2)n1)c1ccc([N+](=O)[O-])cc1`, the activity change, negative = inhibition was -66% (active).
In the case of `CC(C)Cn1c(N)c(C(=O)COC(=O)CN2C(=O)C3CC=CCC3C2=O)c(=O)n(C)c1=O` (centres undefined) it was -31.7%.
In the case of `Cc1cccc(N2CCN(S(=O)(=O)c3ccc(-c4cc(C)no4)s3)CC2C)c1` (centres undefined) it was 15.2%.
In the case of `COCCNC(=O)c1ccc2c(c1)N(Cc1cccc(Cl)c1)C(=O)c1ccccc1S2(=O)=O` it was 5.49%.
Regarding `O=C(CSc1nc(=O)[nH]c2c1CCCC2)Nc1cc(C(F)(F)F)ccc1Cl`, the activity change, negative = inhibition was -20.6%.
In the case of `COc1ccc(CN2C(=O)C(NC(=O)c3cccc(C)c3)(C(F)(F)F)N=C2c2ccccc2)cc1` (centres undefined) it was -8.44%; in that of `Oc1c(Cl)cc(Cl)c(Cl)c1Cc1c(O)c(Cl)cc(Cl)c1Cl`, -95.4% (active); in that of `Cc1cc(C)c(NC(=O)c2cc3sc(Cl)cc3n2C)c(C)c1`, -0.202%.
In the case of `O=C(c1ccc(C(F)(F)F)cc1)N1CCC(c2nc(-c3ccc(S(=O)(=O)N4CCCC4)cc3)no2)CC1` it was -39.7%; in that of `CSc1ncnc2c1ncn2CCCNCc1ccco1`, 11.8%.
As for `CCOc1cc(/C=C(\C#N)C(=O)Nc2ccccc2C)ccc1OCc1cc(=O)n2nc(CC)sc2n1`, the figure is -5.21%; as for `O=C(Cn1ncc2c3ccccc3n(Cc3ccccc3)c2c1=O)NC1CCCCCC1`, 12.7%.
With `COc1ccc(-c2c(C)nn3c(N4CCC(C(=O)NCCC(C)C)CC4)cc(C)nc23)cc1OC`, the activity change, negative = inhibition was 1.6%.
In the case of `CCOc1ccc(-c2cc(C)[n+](CCN(CC)CC)c(-c3ccc(OCC)cc3)c2)cc1` it was -97.6% (active); in that of `CCN(Cc1ccncc1)C(=S)Nc1ccccc1C`, 2.81%.

Values taken from PubChem BioAssay AID1259415 (National Center for Advancing Translational Sciences (NCATS), 2018).
